# Only some compounds are listed: those with a hit (about 2.7% of all), similar ones and a draw of the others.
# ALOX12 inh = ALOX12 (human) lipoxygenase inhibition; Potency, µM (series often up to 108 µM), for the others: top-dose activity change, negative = inhibition, usual class: inhibitors; P18054; purified 12hLO, xylenol orange hydroperoxide absorbance; hit rate 1.1% among 580,000; also: potency is read from the fitted curve at half-maximal effect; % is scaled to controls: 0 for no effect and ±100 for the full control effect
# Target sequence (P18054 whole entry, looked up): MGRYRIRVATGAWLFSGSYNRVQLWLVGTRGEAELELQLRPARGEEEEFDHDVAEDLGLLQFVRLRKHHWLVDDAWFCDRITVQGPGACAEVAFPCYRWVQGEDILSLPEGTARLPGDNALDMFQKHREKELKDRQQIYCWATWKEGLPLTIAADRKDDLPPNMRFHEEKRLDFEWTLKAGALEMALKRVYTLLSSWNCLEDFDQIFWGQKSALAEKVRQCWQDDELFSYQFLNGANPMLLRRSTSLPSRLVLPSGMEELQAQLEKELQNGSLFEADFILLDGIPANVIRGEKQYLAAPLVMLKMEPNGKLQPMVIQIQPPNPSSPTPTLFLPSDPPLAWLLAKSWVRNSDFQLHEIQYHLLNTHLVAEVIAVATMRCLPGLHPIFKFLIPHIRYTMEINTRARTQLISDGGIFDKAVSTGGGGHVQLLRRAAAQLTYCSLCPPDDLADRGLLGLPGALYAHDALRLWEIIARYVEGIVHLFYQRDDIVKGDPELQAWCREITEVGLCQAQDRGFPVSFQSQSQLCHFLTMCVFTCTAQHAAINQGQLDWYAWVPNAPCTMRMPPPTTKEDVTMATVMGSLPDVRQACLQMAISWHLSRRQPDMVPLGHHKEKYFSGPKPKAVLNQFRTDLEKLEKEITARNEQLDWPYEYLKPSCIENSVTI
#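 Purified human 12hLO (150 nM final) in 25 mM Hepes, 0.01% Triton X-100, pH 7.0 was preincubated 15 min at room temperature with compound. Then 40 uM arachidonic acid was added, 30 min. Hydroperoxide was read by Fe-XO absorbance ratio 573/405 nm.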
# A549 tox = counter-screen for Nrf2 inhibitors: cytotoxicity in A549 cells; A549 ARE-Fluc cells, CellTiter-Fluor viability, 18-24 h; AID 504648; hit rate 0.16% among 390,000; Potency, µM (highest dose often 46 µM), inactives show at the top dose activity change, negative = cytotoxicity, usual class: inhibitors; also: potency is read from the fitted curve at half-maximal effect; % is scaled to controls: 0 for no effect and ±100 for the full control effect
#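 A549 ARE_Fluc cells in 5% FBS OPTI-MEM were exposed to compounds in concentration-response for 18-24 h at 37 deg C. Viability was read by CellTiter-Fluor fluorescence (Ex 405/Em 525) after 30 min, before the luciferase read.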
# LDHA inh = blocks human lactate dehydrogenase A | activity change, % (values are at about 110 or 230 µM) | purified LDHA, NADH/diaphorase-resazurin fluorescence; active compounds read low | hit rate 0.15% among 480,000 | P00338; in the data active = activity change below about -30%; inconclusive = mostly about -25% to -30%;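 also: plate controls were DMSO wells for no effect and wells without enzyme for full effect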
#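 Remaining NADH was detected by diaphorase (0.133 mg/mL) converting 37 µM resazurin to fluorescent resorufin, read at 0 and 20 minutes. The preceding 5-minute room-temperature reaction used 2 nM LDHA, 0.2 mM sodium pyruvate and 0.06 mM NADH at pH 7.4.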
# Nrf2 ARE act = activates Nrf2 signaling. AREc32 ARE-luciferase reporter (MCF7-derived line), luminescence, 24 h. Potency, µM (titrated, usually from 46.1 µM), without a hit: at the highest dose activation, most hits filed as activators. hit rate 0.31% among 410,000; also: potency is read from the fitted curve at half-maximal effect; % of control where 0% means no effect; nearly all actives have a fitted effect of over 65% in size
#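 AREc32 cells carrying an ARE-driven firefly luciferase reporter were seeded at 1000 cells/well in OPTI-MEM with 5% FBS, then exposed to compound for 24 hr at 37 deg C. Luminescence was read with Steady-Glo after 30 min at RT.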
# Nrf2 inh = Nrf2 pathway inhibition; A549 ARE-Fluc reporter, luciferase luminescence, 18-24 h; Potency, µM (top dose mostly 46 µM), without a hit: at the highest dose activity change, negative = inhibition, most hits filed as inhibitors; hit rate 2.1% among 360,000; also: potency is read from the fitted curve at half-maximal effect; % is scaled to controls: 0 for no effect and ±100 for the full control effect; nearly all actives have a fitted effect of over 60% in size
#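 Two sequential reads on A549 ARE_Fluc cells exposed to compound for 18-24 h: a CellTiter-Fluor fluorescence read for viability, then a luciferase luminescence read for Nrf2/ARE activity.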
# ERG Ets-DNA blk = blocks human ERG Ets domain binding to DNA; Potency, µM (top dose mostly 76.9 µM), inactives show top-dose FP activity, negative = inhibition, actives largely listed as inhibitors; fluorescence polarization, His-ERG Ets domain / labelled DNA; hit rate 0.028% among 370,000; P11308; AID 624246; active = well fitted inhibition curve with a large enough effect in the polarisation, with a control signal flat; inconclusive = small, poorly fitted or top-dose-only effect, or effect the other way, or a change in a side signal; inactive = no such curve, though single readings can be large or run the other way; the % refers to the polarisation;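 also: polarization taken with two DNA probes labelled with fluorescein and Texas red; potency is read from the fitted curve at half-maximal effect; % of control where 0% means no effect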
#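 His-tagged ERG Ets domain (1 uM in the protein solution; 300mM KCl, 50mM Tris-HCl, 1mM EDTA, 1mM DTT, pH 7.5) received compound, then a probe mix of 5 nM fluorescein-DNA and 100nM Texas-615-DNA. Fluorescence polarization was read for both dyes.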
# Active calls of the source: *; ? = inconclusive; / = no result given; ! = not active in a repeat; [ ] = another dose, or the depositor's remark. Unless noted, calls follow the shape of the dose curve; as a rule, active = well fitted curve in the direction sought with a large enough effect; inconclusive = small, poorly fitted or top-dose-only effect, or another doubt; inactive = no such curve, though single readings can be large; an effect the other way counts as inactive or inconclusive.
SMILES,ALOX12 inh,A549 tox,LDHA inh,Nrf2 ARE act,Nrf2 inh,ERG Ets-DNA blk
Cc1ccc(-c2csc(Nc3ccc(S(N)(=O)=O)cc3)n2)cc1C,44.7µM*,/,0.2,/,/,/
O=C(Nc1ccc(N2CCN(C(=O)c3ccco3)CC2)cc1)c1ccc(Br)cc1,8.6%,-10.7%,-1.7,0.2%,16.4µM*,2.1%
CCCCC1CCC(c2nc(C#N)c(N3CCN(C)CC3)o2)CC1 (stereo not drawn),?,/,4.6,/,/,/
CCc1nc(N2CCC(C)CC2)c2oc3ccccc3c2n1,11.2µM*,-25.4%,-0.6,-0.6%,?,0.2%
CNC(=O)NC(=O)CSc1ncnc2ccccc12,?,/,-1.8,/,/,/
COc1cc(-c2nc(Cn3nnc(C(=O)Nc4ccc(F)cc4)c3N)c(C)o2)cc(OC)c1OC,58.9%,/,-15.1,/,/,/
[O-]/[N+](=C\c1ccco1)c1ccccc1,?,/,5.6,/,/,/
O=C(CCCN1C(=O)/C(=C/c2cccs2)SC1=S)NNC(=O)c1ccncc1,-10.0%,?,-1.4,5.0%,?,?
CC1Cc2cc(/C=C3/SC(=S)NC3=O)ccc2O1 (stereo not drawn),?,13µM*,-18.8,3.1%,?,0.5%
OC(c1ccccc1)(c1ccccc1)C1CCN(CCCOc2cc(F)cc(F)c2)CC1,-25.0%,/,/,/,/,/
COc1ccc(C2(C)NC(=O)N(Cc3nc(-c4cccs4)oc3C)C2=O)cc1OC (stereo not drawn),-27.5%,/,2.2,/,/,/
O=C(NCc1ccco1)c1cc2cc(Br)ccc2[nH]1,31.6µM*,/,-0.5,/,/,/
N#Cc1ccc(C#Cc2ccc3oc4ccccc4c(=O)c3c2)cc1,-4.4%,9.9%,1.0,-0.9%,-11.1%,-14.4%
CC(=O)c1ccc(OCc2coc(-c3cccc(F)c3)n2)cc1,44.7µM*,/,-7.0,/,/,/
Cc1ccnc(OC(C(=O)O)C(OCc2ccccc2)(c2ccccc2)c2ccc(C(F)(F)F)cc2)n1 (stereo not drawn),17.0%,-18.3%,4.3,-0.3%,10.3µM*,-3.9%
COc1ccccc1NC(=O)CSc1ccc(-c2sc(C)nc2C)nn1,0.0%,-0.3%,-3.0,5.9%,/,2.9%
Clc1ccc(-c2noc(-c3ccccc3Br)n2)cc1,?,/,-2.6,/,/,/
Cc1ccc(-c2c(-c3cn4ccc(C)cc4n3)c(=O)n(C)c(=O)n2C)cc1,?,/,22.0,/,/,/
O=C(CCN1CCN(C(=O)c2ccco2)CC1)Nc1ccc(F)cc1,-2.2%,3.7%,-3.6,-1.0%,/,-2.7%
Cc1ccccc1NC(=O)c1c(NC(=O)C(F)(F)F)sc2c1CCCCC2,?,?,4.3,-2.1%,2.31µM*,5.3%
CC1(C)CC(C(N)=S)CCO1 (stereo not drawn),0.0%,0.8%,-9.7,0.2%,3.1%,-11.1%
CCOC(=O)c1ccc(CC(=O)c2ccc(O)c(O)c2O)o1,?,1.1%,39.6,4.9%,-6.7%,1.2%
OCC1(Cc2ccccc2)CCN(C2CCN(c3ccc(F)c(F)c3)CC2)CC1,50.1µM*,?,-8.1,0.5%,6.7%,0.5%
CCc1nnc(NC(=O)c2cc(OC)c(OC)cc2OC)s1,-0.2%,/,-24.7,/,/,/
COc1ccc(NC(=S)Nc2ccc(Oc3ccccc3)cc2)cc1,179.8%,-0.7%,-11.8,-0.6%,23.1µM*,-2.2%
SMILES,ALOX12 inh,A549 tox,LDHA inh,Nrf2 ARE act,Nrf2 inh,ERG Ets-DNA blk
CCC(C)c1ccc(C(C)NC(=S)NCc2ccc(F)cc2)cc1 (stereo not drawn),39.8µM*,-20.6%,-3.3,1.3%,14.6µM*,3.9%
Cc1cc2cc(CNC(=S)NCc3ccccc3)ccc2n1C,39.8µM*,2.9%,-2.3,2.0%,-12.4%,?
C=CCn1c(SCC(=O)Nc2sccc2C(N)=O)nc2sc(CC)cc2c1=O,-17.3%,?,-5.7,15.1%,14.6µM*,-4.5%
CCN1CCN(C(c2cccc(OC)c2OC)c2nnnn2Cc2ccco2)CC1 (stereo not drawn),-14.7%,-1.0%,-5.4,-0.2%,25.3%,0.8%
COc1ccc(S(=O)(=O)N2CCOCC2)cc1NC(=O)CN(C)Cc1c(F)cccc1Cl,42.9%,-7.7%,1.7,0.7%,20.6µM*,2.0%
C/C(=N\Nc1nccnc1Cl)c1ccc(Br)cc1,-20.4%,0.0%,-3.5,11.2µM*,12.8%,-4.2%
NC(=O)COc1ccc(/C=C2\C(=O)ON=C2c2ccccc2)cc1,7.08µM*,-3.2%,-57.2*,0.0%,1.3%,-6.8%[15.4 µM]
O=C(c1ccccc1)N1CCN2C(=O)c3ccccc3C12c1ccc(Cl)cc1 (stereo not drawn),0.0%,-4.7%,1.4,0.3%,13µM*,-2.4%
CCCCN(CC)c1ccc(NC(=O)c2ccccc2F)cc1C(=O)O,?,/,6.3,/,/,/
COc1ccccc1/C=C/c1nc(C#N)c(NCc2ccco2)o1,?,/,-1.9,/,/,/
CN(C)c1ccc2nc3c(=O)[nH]c(=O)nc-3n(CC(O)C(O)C(O)CO)c2c1 (stereo not drawn),0.0%,10.3µM*,5.3,-0.7%,?,4.5%
Cc1ccc(Cl)cc1NC(=S)NCCSc1ccc(Cl)cc1,35.5µM*,/,5.4,/,/,/
O=C(N/N=C/c1ccc([N+](=O)[O-])o1)c1cc2ccccc2o1,-21.7%,-5.9%,-69.9*,?,-0.5%,-8.4%
Cn1c(=O)[nH]c(=O)c2c1nc(NCc1ccccc1Cl)n2CCCc1ccccc1,?,/,0.6,/,/,/
O=C(NCCNc1ccc([N+](=O)[O-])cc1C(F)(F)F)c1ccc(F)cc1,-6.1%,?,-2.0,2.4%,20.6µM*,-4.0%

# Screening data: PubChem BioAssay, National Center for Advancing Translational Sciences (NCATS)
